Some compounds were tested as several samples or in several runs, with calls that do not always agree. Calls of active or inactive are those of the source. The calls were made as follows: active = hit-call score of the fitted dose curve at least 0.9, where 1 is the maximum; inactive = score below 0.9.

This test deals with Transcriptional activator Myb (Homo sapiens) (UniProt P10242). The test can be described thus: ATG_Myb_CIS: Attagene CIS-FACTORIAL HepG2 Assay for human Myeloblastosis (Myb) Proto-Oncogene Transcription Factor (AID 2282986). To be noted: HepG2 Attagene CIS-FACTORIAL Myb reporter transcription; actives raise or lower the signal. On the procedure: ATG_CIS is a cell-based, multiplexed-readout assay that uses HepG2, a human liver cell line, with measurements taken at 24 hours after chemical dosing in a 24-well plate.ATG_Myb_CIS is one of 52 assay component(s) measured or calculated from the ATG_CIS assay. It is designed to make measurements of mRNA induction, a form of inducible reporter, as detected with fluorescence intensity signals by Reverse transcription polymerase chain reaction (RT-PCR) and Capillary electrophoresis technology.Data from the assay component ATG_Myb_CIS was analyzed into 1 assay endpoint. This assay endpoint, ATG_Myb_CIS, was analyzed with bidirectional fitting relative to DMSO as the negative control and baseline of activity. Using a type of inducible reporter, measures of mRNA for gain or loss-of-signal activity can be used to understand the reporter gene at the transcription factor-level as they relate to the gene MYB. Furthermore, this assay endpoint can be referred to as a primary readout, because this assay has produced multiple assay endpoints where this one serves a reporter gene function. To generalize the intended target to other relatable targets, this assay endpoint is annotated to the dna binding intended target family, where the subfamily is MYB proteins.
Transcriptional activator Myb (Homo sapiens), sequence (P10242 whole entry, looked up): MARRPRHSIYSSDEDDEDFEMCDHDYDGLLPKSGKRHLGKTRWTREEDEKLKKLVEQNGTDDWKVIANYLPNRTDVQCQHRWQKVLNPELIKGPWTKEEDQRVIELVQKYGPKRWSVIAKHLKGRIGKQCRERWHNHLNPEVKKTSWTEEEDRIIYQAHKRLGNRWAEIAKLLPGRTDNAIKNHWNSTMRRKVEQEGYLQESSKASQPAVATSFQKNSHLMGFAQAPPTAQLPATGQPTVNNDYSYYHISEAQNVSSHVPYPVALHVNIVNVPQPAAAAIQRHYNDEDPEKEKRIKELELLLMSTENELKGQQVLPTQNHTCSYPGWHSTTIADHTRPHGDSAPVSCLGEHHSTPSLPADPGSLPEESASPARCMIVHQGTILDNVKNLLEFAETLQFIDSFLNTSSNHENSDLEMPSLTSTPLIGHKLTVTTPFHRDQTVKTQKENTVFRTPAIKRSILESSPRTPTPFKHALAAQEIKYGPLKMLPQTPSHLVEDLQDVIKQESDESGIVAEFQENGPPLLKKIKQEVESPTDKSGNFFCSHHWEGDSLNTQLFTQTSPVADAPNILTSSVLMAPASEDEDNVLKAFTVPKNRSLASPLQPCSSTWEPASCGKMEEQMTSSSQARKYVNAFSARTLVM
Human liver HepG2 cells are transiently transfected with multiple reporter transcription units (MRTUs) in 6-well plates using FuGene 6 reagent (Roche; 3 ml FuGene/1 mg DNA). The MRTU constructs are regulated by a cis-regulating element (promoter). […] A major difference between the CIS and TRANS system is that in CIS activities of endogenous TFs are measured, whereas the TRANS assay evaluates changes in activities of exogenous, chimeric NR-Gal4 proteins. […] At the end of 24 hour incubation, total RNA was isolated using TriZol reagent (Invitrogen). The isolated RNA is then reverse-transcribed using oligo(dT) primer and Mo-MLV reverse transcriptase (Invitrogen) with DNAse I (Ambion) treatment for 30 min. The one-tenth of the produced cDNA was amplified by PCR using Taq DNA polymerase (Invitrogen) and two reporter sequence-specific primers. The PCR products were fluorescently labeled by primer extension with 6-arboxyfluorescein (6-FAM) 5'-labeled reporter sequence-specific primer (2 min at 95 C, 20 s at 68 C and 10 min at 72 C) and these products were digested with 5U of HpaI (New England Biolabs) for 2h at 37 C. The fragments were purified using Qiaquick PCR columns (Qiagen), analyzed on an ABI 3130xL genetic analyzer (Applied Biosystems) with peak positions identified by using a set of X-rhodamine (ROX)-labeled MapMarker1000 molecular weight standards (BioVentures). The raw capillary electrophoresis data was processed using Attagraph software (Attagene).
Take `NC(=O)C(F)(F)C(F)(F)C(F)(F)C(F)(F)F`: the call was inactive.

As for `CCN(CC)c1ccc2c(C)cc(=O)oc2c1`, the outcome was inactive.

On to `CCCCCCOC(=O)c1ccccc1O`, for which the molecule was called inactive.

Consider `CCCCCCCCCCCCCCCC[N+](C)(C)Cc1ccccc1`, for which the molecule was called inactive.

On to `CCN(Cc1cccc(S(=O)(=O)O)c1)c1ccc(C(=C2C=CC(=[N+](CC)Cc3cccc(S(=O)(=O)O)c3)C=C2)c2ccc(O)cc2S(=O)(=O)[O-])cc1`, for which the outcome was inactive.

As usually defined, the AC50 is the concentration at which the activity in the assay is half-maximal. Turning to `O=S(=O)(O)C(F)(F)C(F)(F)C(F)(F)C(F)(F)C(F)(F)C(F)(F)C(F)(F)F`, the half-maximal activity concentration (AC50) was 160 µM (active) and the molecule was called inactive.

For `Nc1ccc(Oc2cccc(Oc3ccc(N)cc3)c2)cc1`, the AC50 was 108 µM (active).

With `CCCCOc1ccc(N)cc1`, the result was inactive.

On to `C=CC(=O)OCC(F)(F)C(F)(F)C(F)(F)C(F)(F)COC(=O)C=C`, for which the call was inactive.

`N=C(N)C(F)(F)C(F)(F)C(F)(F)C(F)(F)C(F)(F)C(F)(F)C(F)(F)F`: the molecule was classed as inactive.

As to `FC(F)(F)C(F)(F)C(F)(F)C(F)(F)C(F)(F)C(F)(F)C(F)(F)I`, the molecule was called inactive.

In the case of `O=C(CC(=O)C(F)(F)C(F)(F)F)C(F)(F)F`, the result was inactive.

Turning to `FC1CC(F)(F)C(F)(F)C1(F)F` (stereo not given), the molecule was classed as inactive.

Consider `Cc1cccc(N(C)C)c1`, for which the molecule was called inactive.

As for `Nc1ccc([N+](=O)[O-])cc1O`, the call was inactive.

For `C=CC(F)(F)C(F)(F)C(F)(F)C(F)(F)C(F)(F)C(F)(F)C(F)(F)C(F)(F)F`, the result was inactive.

`CCCCCCCCC(F)(F)C(F)(F)C(F)(F)C(F)(F)C(F)(F)C(F)(F)F`: the molecule was called inactive.

With `Nc1ccc(S(=O)(=O)Nc2nccs2)cc1`, the molecule was classed as inactive.

With `CNC(=S)NC`, the molecule was called inactive.

Regarding `FC(F)(F)C(F)(F)C(F)(F)C(F)(F)C(F)(F)C(F)(F)CCS`, the result was inactive.

Turning to `C=C(C)C(=O)OCC(F)(F)C(F)(F)C(F)(F)C(F)(F)C(F)(F)C(F)(F)C(F)(F)F`, the molecule was classed as inactive.

As for `CCC(=O)OCCc1ccccc1`, the call was inactive.

For the molecule `OCC(F)(F)C(F)(F)C(F)(F)C(F)F`, the outcome was inactive.

In the case of `FC(F)(I)C(F)(F)C(F)(F)C(F)(F)I`, the call was inactive.

In the case of `CC(=O)Nc1ccc(N=Nc2cc(C)ccc2O)cc1`, the outcome was inactive.

In the case of `COC(OC(C)=O)c1ccccc1` (stereo not given), the call was inactive.

Turning to `O=C(O)C(F)(F)C(F)(F)C(F)(F)F`, the call was inactive.

Regarding `CC(C)(C)c1ccc(OC2CCCCC2O)cc1` (stereo not given), the molecule was called inactive.

For `C=C(C)C(=O)OCC(F)(F)C(F)(F)C(F)(F)F`, the molecule was classed as inactive.

For `OC[C@@H](O)[C@@H](O)[C@H](O)[C@@H](O)CO`, the molecule was classed as inactive.

Regarding `FC(F)(F)C(F)(F)C(F)(F)C(F)(F)CCI`, the molecule was called inactive.

Take `COC(=O)CCC(F)(F)C(F)(F)C(F)(F)C(F)(F)F`: the molecule was called inactive.

Turning to `O=C(O)C=C(C(F)(F)F)C(F)(F)F`, the molecule was classed as inactive.

As to `C=CC(=O)OCC(F)(F)C(F)(F)C(F)(F)C(F)(F)C(F)(F)C(F)(F)C(F)(F)F`, the call was inactive.

With `C=CC(F)(F)C(F)(F)C(F)(F)C(F)(F)C(F)(F)C(F)(F)C(F)(F)C(F)(F)C=C`, the outcome was inactive.

As to `CCCCOCCOCCOC(=O)CCCCC(=O)OCCOCCOCCCC`, the result was inactive.

`O=C(O)C(F)(F)C(F)(F)C(F)(F)C(F)(F)C(F)(F)C(F)(F)C(F)(F)C(F)(F)Cl`: the call was inactive.

`CS(C)(=O)=O`: the outcome was inactive.

Consider `CO[Si](OC)(c1ccccc1)c1ccccc1`, for which the outcome was inactive.

The record behind these values is PubChem BioAssay (EPA / NIEHS).
